# Results as given in PubChem BioAssay (NCATS).
# Results filed as inconclusive are left out. Activity calls are given as the source filed them. Calls come from the whole dose curve; as a rule, active = well fitted inhibition curve with a large enough effect; inconclusive = small, poorly fitted or top-dose-only effect; inactive = no such curve, though single readings can be large or run the other way.
# Experiment: Primary qHTS for small molecule stabilizers of the endoplasmic reticulum resident proteome: Secreted ER Calcium Modulated Protein (SERCaMP) assay (AID 1508630)
# Conditions: SH-SY5Y GLuc-SERCaMP (Gaussia luciferase released on ER calcium loss) secretion, thapsigargin, luminescence; series mostly up to 38.4 µM; activity change, negative = inhibition: at the top concentration
# How it was run: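 GLuc-SERCaMP-expressing SH-SY5Y cells, pretreated 16 h with compound, are challenged with thapsigargin to empty ER calcium stores; after 4 h, coelenterazine is added directly to the medium and luminescence is imaged.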
# % is set by controls: 0 for no effect and ±100 for the full control effect.
row,SMILES,"activity change, negative = inhibition"
1,COc1cc(Cl)cn2c(-c3cccc(NC4CNC4)n3)cnc12,9.1% (inactive)
2,CCCCN(CCCC)CC(O)c1cc(Cl)cc2c1-c1ccc(Cl)cc1C2=Cc1ccc(Cl)cc1 (stereo not drawn),-21.3% (inactive)
3,C[C@@H]1[C@H](O)[C@@H](C)C=CC=CC=CC=CC=CC=CC=C[C@H](O[C@@H]2O[C@H](C)[C@H](O)[C@H](N)[C@@H]2O)C[C@@H]2O[C@](O)(C[C@@H](O)C[C@@H](O)[C@H](O)CC[C@@H](O)C[C@@H](O)CC(=O)O[C@H]1C)C[C@H](O)[C@@H]2C(=O)O,46.7% (inactive)
4,CO[C@H]1/C=C\O[C@@]2(C)Oc3c(C)c(O)c4c(O)c(c(C=NN5CCN(C6CCCC6)CC5)c(O)c4c3C2=O)NC(=O)C(C)=CC=C[C@H](C)[C@H](O)[C@@H](C)[C@@H](O)[C@@H](C)[C@H](OC(C)=O)[C@H]1C,132% (inactive)
5,Oc1cc(O)cc(C=Cc2ccc(O)c(O)c2)c1,-10.7% (inactive)
6,O=S(=O)(NCCNCC=Cc1ccc(Br)cc1)c1cccc2cnccc12,185% (inactive)
7,CN(C)CCOc1ccc(C(=C(CCCl)c2ccccc2)c2ccccc2)cc1,31.1% (inactive)
8,O=C(O)C1=CO[C@@H](O[C@@H]2O[C@H](CO)[C@H](O)[C@H](O)[C@H]2O)[C@@H]2C(CO)=CC[C@H]12,43.1% (inactive)
